These results are taken from PubChem BioAssay.

Each structure is given as a SMILES string. The source made the active and inactive calls. Unless noted, no rule for the calls is given here.

The nature of assay [1]: compounds binding Alexa647 anti-His antibody – biochemical, small-molecule microarray, 635 nm fluorescence, artefact control for SMM control protein annotation, primary screen (AID 1128).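 Also: score merges feature fluorescence with signal-to-noise for each printed compound spot.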 The note with it: higher = more signal.
In assay [2] the test system is Human papillomavirus type 1a E7 protein (residues 1-88). Kind of assay: HPV1a E7 small-molecule binders, primary screen, biochemical, small-molecule microarray, residues 1-88, 635 nm (AID 1129). The note with it: small-molecule microarray binding, fluorescence 635 nm; higher = more signal.
The target in assay [3] is Focal adhesion kinase 1 (Homo sapiens) (UniProt Q05397). Description: PTK2 protein binding on printed compound slides – biochemical, small-molecule microarray, 635/667 nm fluorescence, BSA, DTT, primary screen (AID 1130).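 Also: composite of spot emission at 667 nm and signal to noise over triplicate slides.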 The note with it: 635 nm fluorescence, higher = more signal.
Sequence of Focal adhesion kinase 1 (Homo sapiens) (Q05397 whole entry, looked up): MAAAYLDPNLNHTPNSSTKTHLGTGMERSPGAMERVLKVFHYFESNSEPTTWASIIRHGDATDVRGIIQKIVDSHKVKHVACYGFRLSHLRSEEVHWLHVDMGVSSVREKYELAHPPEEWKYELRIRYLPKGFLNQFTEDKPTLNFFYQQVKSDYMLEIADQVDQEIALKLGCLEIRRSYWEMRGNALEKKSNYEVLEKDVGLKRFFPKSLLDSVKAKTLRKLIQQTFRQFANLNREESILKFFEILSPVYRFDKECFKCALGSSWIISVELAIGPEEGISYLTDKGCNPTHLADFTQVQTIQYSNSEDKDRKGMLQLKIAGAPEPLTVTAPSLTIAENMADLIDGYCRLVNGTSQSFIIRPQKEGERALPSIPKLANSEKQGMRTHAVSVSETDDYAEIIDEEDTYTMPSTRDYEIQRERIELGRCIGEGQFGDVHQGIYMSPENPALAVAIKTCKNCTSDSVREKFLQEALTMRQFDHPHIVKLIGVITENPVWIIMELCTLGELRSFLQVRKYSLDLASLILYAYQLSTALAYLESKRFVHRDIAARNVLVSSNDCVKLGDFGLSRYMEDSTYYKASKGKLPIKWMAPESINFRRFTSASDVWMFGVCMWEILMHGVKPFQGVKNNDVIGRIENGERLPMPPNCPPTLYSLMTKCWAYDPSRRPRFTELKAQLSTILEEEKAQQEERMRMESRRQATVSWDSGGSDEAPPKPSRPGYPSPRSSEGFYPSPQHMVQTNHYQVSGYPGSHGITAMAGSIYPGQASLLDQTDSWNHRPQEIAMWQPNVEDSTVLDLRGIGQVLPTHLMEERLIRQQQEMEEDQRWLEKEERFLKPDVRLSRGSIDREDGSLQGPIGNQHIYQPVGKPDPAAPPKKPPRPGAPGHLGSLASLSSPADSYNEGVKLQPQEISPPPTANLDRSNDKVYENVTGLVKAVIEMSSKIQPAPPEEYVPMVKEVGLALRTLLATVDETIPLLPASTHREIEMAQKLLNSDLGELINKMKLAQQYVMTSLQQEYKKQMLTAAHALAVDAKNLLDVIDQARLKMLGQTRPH
For assay [4], the system named is Fibrinogen (Alexa647-labelled). Kind of assay: Alexa647-fibrinogen binding to printed small molecules – biochemical, small-molecule microarray, 635/667 nm fluorescence, artefact control for SMM control-protein annotation, profiling panel (AID 1131).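 Also: z-score merges 667 nm fluorescence with per-spot signal-to-noise over triplicate slides.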 The note with it: fibrinogen-A647 binding fluorescence, higher = more signal.
Assay [5] concerns the target Follistatin (Homo sapiens) (UniProt P19883). Kind of assay: FST protein binding to printed compounds – biochemical, small-molecule microarray, 635/667 nm fluorescence, primary screen (AID 1132). The note with it: 635 nm fluorescence, higher = more signal.
Assay [6] concerns the target Fibroblast growth factor 2 (Homo sapiens) (UniProt P09038). Description: basic fibroblast growth factor binding to printed compounds – biochemical, small-molecule microarray, 635/667 nm fluorescence, primary screen (AID 1133). The note with it: FGF2, fluorescence 635/667, higher = more signal.
Assay [7] is described as follows: JC-1 mitochondrial potential readout, lung cancer cells – cell-based, A549, JC-1 fluorescence, basal, 24 h, 100 nL, profiling panel (AID 1138).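 Also: A549 lung adenocarcinoma cells under basal conditions with no added stimulus; test concentration not given here.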 The note with it: higher = more signal.
For another assay, the system named is Lefty1. Description: Lefty1 protein binding to printed compounds – biochemical, small-molecule microarray, 635/667 nm fluorescence, primary screen (AID 1139). The note with it: fluorescence 635/667, higher = more signal.
Assay [8] deals with wheat germ agglutinin (Triticum aestivum), Alexa647-labelled. Kind of assay: Alexa647-WGA lectin binding to printed small molecules – biochemical, small-molecule microarray, 635/667 nm fluorescence, artefact control for SMM control-protein annotation, profiling panel (AID 1140).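 Also: score merges 667 nm feature emission with signal to noise over triplicate slides.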 The note with it: WGA-A647 binding, 635 nm fluorescence, higher = more signal.
Assay [9] addresses Luciferin 4-monooxygenase (Photinus pyralis) (UniProt P08659). Description: inhibition of purified Photinus pyralis luciferase – biochemical, luminescence, purified enzyme, 2006 set, primary screen (AID 1141).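 Also: cell-free assay with purified firefly luciferase at 100 ng per well in PBS; test concentration not given here.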 The note with it: purified firefly luciferase, SteadyGlo luminescence, 30 min; higher = more signal, called active from +8 up or from −8 down.
Assay [10] has as its system Wnt5a (protein binding on small-molecule microarray). Description: small molecules binding Wnt5a protein – biophysical, small-molecule microarray, 635/667 nm fluorescence, primary screen (AID 1142).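 Also: fluorescence read at 667 nm with signal to noise per printed feature.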 The note with it: 635 nm fluorescence, higher = more signal.
Assay [11] in a line: ATP-based viability of Huh7 replicon cells – cell-based, CellTiter-Glo luminescence, basal, 48 h, cytotoxicity control for HCV replication inhibitor project, primary screen (AID 1143).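 Also: Huh7 hepatoma cells carrying a hepatitis C replication reporter with no stimulus; test concentration not given here.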 The note with it: higher = more signal, called active from +8 up or from −8 down. Background: Replicon systems follow genome replication, usually without infectious particles.
Assay [12] can be described thus: Pseudomonas biofilm growth suppression – PAO1 strain, BacTiter-Glo luminescence, LB-PBS, primary screen (AID 1144). The note with it: P. aeruginosa PAO1 biofilm, 12 h, higher = more signal.
Assay [13] in a line: basal CRE-LacZ reporter activity in PC12 – cell-based, unstimulated, primary screen (AID 1145). The note with it: no forskolin, luminescence, 4.5 h, higher = more signal, called active from +8 up or from −8 down.
Assay [14] in a line: forskolin-driven CRE-LacZ activity in PC12 – cell-based, CRE-LacZ reporter, forskolin-stimulated, primary screen (AID 1146).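 Also: PC12 cells with 6xCRE LacZ reporter stimulated by forskolin 10 µM; beta-galactosidase reporter signal reflecting CREB driven transcription.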 The note with it: luminescence, 4.5 h, higher = more signal, called active from +8 up or from −8 down.
Assay [15] has as its target Streptavidin (Streptomyces avidinii) (UniProt P22629). Kind of assay: compounds binding control protein streptavidin – biophysical, small-molecule microarray, 635/667 nm fluorescence, artefact control for SMM compound annotation, primary screen (AID 1147).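 Also: signal reflects streptavidin binding to arrayed compounds as a control protein.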 The note with it: higher = more signal.
Assay [16] is described as follows: probe aInhba binding on compound microarray – biochemical, small-molecule microarray, 635/667 nm fluorescence, primary screen (AID 1148).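 Also: score merges 667nm spot fluorescence with signal-to-noise for antibody binding to printed compounds.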 The note with it: higher = more signal.
Assay [17] concerns the target Torsin-1A (Homo sapiens) (UniProt O14656). Description: TOR1A wild-type binding on microarray – cell lysate, small-molecule microarray, lysate, 635/667 nm, primary screen (AID 1149). The note with it: COS7 hTOR1A-WT lysate, 635 nm fluorescence, higher = more signal.
The target is the same in assay [18]. Kind of assay: torsin A mutant lysate binding on microarrays – cell lysate, small-molecule microarray, COS7 lysate, 635/667 nm fluorescence, primary screen (AID 1150).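 Also: score pools 667 nm emission and signal to noise measuring lysate protein binding.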 The note with it: COS7 hTOR1A mutant lysate, 635 nm fluorescence, higher = more signal.
The test system of assay [19] is Sonic hedgehog protein (Shh). Kind of assay: Sonic hedgehog microarray binding compounds – biochemical, small-molecule microarray, 635/667 nm fluorescence, primary screen (AID 1151).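 Also: Shh protein binding to compounds spotted on small-molecule microarray slides; score combines spot fluorescence intensity with signal-to-noise across triplicate slides.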 The note with it: 635 nm fluorescence, higher = more signal.

Sequence of Fibroblast growth factor 2 (Homo sapiens) (P09038 whole entry, looked up): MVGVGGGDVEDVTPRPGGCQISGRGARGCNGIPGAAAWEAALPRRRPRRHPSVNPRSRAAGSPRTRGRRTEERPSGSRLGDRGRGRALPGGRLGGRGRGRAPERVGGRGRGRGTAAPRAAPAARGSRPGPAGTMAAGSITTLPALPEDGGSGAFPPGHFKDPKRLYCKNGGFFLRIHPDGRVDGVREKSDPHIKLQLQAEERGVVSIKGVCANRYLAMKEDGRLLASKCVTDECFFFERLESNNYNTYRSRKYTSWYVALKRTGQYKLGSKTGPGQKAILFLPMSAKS
Sequence of Torsin-1A (Homo sapiens) (O14656 whole entry, looked up): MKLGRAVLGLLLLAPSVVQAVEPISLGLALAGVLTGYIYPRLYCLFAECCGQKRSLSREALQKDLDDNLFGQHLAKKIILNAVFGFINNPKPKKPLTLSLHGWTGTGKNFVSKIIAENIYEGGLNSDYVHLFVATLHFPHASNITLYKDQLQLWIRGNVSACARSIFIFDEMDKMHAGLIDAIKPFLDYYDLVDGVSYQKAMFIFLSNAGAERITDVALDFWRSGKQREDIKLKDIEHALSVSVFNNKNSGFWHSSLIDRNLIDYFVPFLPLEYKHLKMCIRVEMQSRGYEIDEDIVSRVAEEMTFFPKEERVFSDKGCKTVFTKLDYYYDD
Sequence of Streptavidin (Streptomyces avidinii) (P22629 whole entry, looked up): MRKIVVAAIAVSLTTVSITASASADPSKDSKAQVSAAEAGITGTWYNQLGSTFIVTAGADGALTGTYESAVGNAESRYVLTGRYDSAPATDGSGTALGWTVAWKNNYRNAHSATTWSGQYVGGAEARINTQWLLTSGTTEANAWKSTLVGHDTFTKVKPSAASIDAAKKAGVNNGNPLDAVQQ
Sequence of Luciferin 4-monooxygenase (Photinus pyralis) (P08659 whole entry, looked up): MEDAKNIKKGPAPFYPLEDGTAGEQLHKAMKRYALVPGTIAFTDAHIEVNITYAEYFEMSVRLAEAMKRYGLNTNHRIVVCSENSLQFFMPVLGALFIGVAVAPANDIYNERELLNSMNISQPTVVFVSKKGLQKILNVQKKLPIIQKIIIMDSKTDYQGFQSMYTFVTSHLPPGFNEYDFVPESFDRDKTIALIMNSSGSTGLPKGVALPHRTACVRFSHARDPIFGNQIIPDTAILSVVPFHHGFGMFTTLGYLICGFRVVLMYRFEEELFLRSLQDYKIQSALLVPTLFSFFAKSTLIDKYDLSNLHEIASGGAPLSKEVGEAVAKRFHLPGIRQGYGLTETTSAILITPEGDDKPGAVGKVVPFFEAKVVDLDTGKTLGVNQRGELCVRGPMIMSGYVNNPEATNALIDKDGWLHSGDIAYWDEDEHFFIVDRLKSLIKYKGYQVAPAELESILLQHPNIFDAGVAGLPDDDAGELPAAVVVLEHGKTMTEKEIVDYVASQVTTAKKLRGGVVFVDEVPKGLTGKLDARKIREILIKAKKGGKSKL
Sequence of Follistatin (Homo sapiens) (P19883 whole entry, looked up): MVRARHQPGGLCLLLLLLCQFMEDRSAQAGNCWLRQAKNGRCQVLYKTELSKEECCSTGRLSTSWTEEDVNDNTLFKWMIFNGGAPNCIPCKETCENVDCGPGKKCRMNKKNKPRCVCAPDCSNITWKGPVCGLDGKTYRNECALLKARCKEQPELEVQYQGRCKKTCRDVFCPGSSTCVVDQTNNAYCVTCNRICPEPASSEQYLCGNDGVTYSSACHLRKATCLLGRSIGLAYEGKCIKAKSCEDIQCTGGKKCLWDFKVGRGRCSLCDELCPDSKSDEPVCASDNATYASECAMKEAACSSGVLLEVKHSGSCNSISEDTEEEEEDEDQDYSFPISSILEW

Consider `COCCCNC(=O)[C@]1(CCS(=O)(=O)c2ccccc2)N=C(c2ccc(OCCCO)cc2)O[C@@H]1c1ccccc1CN=[N+]=[N-]`, for which the composite z-score in [1] amounted to 3.31; in assay [2], 1.25; in [3], 1.44; in [4], 0.986; in [5] it was 1.32; in [6], 0.803. For the same compound, the composite z-score turned out to be 0.144 in the assay on Lefty1; 1.45 in assay [8]; 1.31 in assay [10]; 2.07 in assay [15]; 0.424 in assay [16]; 1.35 in the assay with Torsin-1A (Homo sapiens) [17]. Also, the composite z-score with Torsin-1A (Homo sapiens) [18] amounted to 0.738; in [19], 0.36. In addition, the z-score in assay [7] is 0.705; in assay [9] it was -0.842 (inactive); in assay [11], -0.635 (inactive); in [12] it was 0.267 (inactive); in [13], -0.781 (inactive); in assay [14], -0.969 (inactive).
In the case of `CCCCCCc1nc(-c2cc(C)c(OC)c(C)c2)c(C)c2c1[Si](C(C)C)(C(C)C)OC2`, the composite z-score was -0.351 in [1]; 0.0093 in [2]; 0.126 in [3]; -0.273 in assay [4]; 0.204 in [5]; -0.18 in assay [6]. Besides, the composite z-score in the assay with Lefty1 was 0.195; in assay [8] it was -0.496; in assay [10], 0; in assay [15], 0.273; in assay [16] it was -0.128; in the assay with Torsin-1A (Homo sapiens) [17] it was 0.0704. For the same compound, the composite z-score in the assay with Torsin-1A (Homo sapiens) [18] was -1.06; in assay [19] it was 0.186. Also, the z-score is -0.522 in assay [7]; 0.325 (inactive) in assay [9]; -3.03 (inactive) in assay [11]; -0.892 (inactive) in assay [12]; 0.148 (inactive) in assay [13]; -0.101 (inactive) in assay [14].
`COc1ccc([Si](C)(C)[C@@H]2[C@@H](CC(=O)N(CCO)Cc3ccccc3)O[C@]3(C(=O)N(Cc4cccc(N5CCOC5=O)c4)c4ccccc43)[C@H]2C)cc1`: the composite z-score in assay [1] was determined as 1.78; in assay [2], 1.13; in assay [3], 0.139; in assay [4], 0.732; in assay [5], 0.583; in assay [6], 0.393. The composite z-score in the assay on Lefty1 is 0.899; in assay [8] it was 0.717; in assay [10], -0.129; in assay [15], -0.121; in [16] it was -0.176; with Torsin-1A (Homo sapiens) [17], 0.787. Moreover, the composite z-score with Torsin-1A (Homo sapiens) [18] is 0.347; in assay [19], 1.52. Also, the z-score in assay [7] was -0.154; in assay [9] it was 0.229 (inactive); in assay [11], -5.47 (inactive); in [12], -0.122 (inactive); in assay [13], 0.748 (inactive); in assay [14], -0.62 (inactive).
Regarding `O=C1O[C@H](c2ccccc2)[C@H](c2ccccc2)N2[C@H]1[C@@H](C(=O)Nc1nc3ccccc3s1)[C@]1(C(=O)Nc3ccc(C#CC4(O)CCCCCC4)cc31)[C@H]2c1ccccc1OCCO`, the composite z-score turned out to be 1.41 in assay [1]; 1.2 in assay [2]; 0.193 in assay [3]; 0.943 in assay [4]; 1.3 in assay [5]; 0.903 in [6]. Also, the composite z-score was found to be 1.16 in the assay on Lefty1; 0.742 in assay [8]; 0.731 in [10]; 0.612 in assay [15]; 0.27 in assay [16]; 0.602 with Torsin-1A (Homo sapiens) [17]. In addition, the figures for the composite z-score (with Torsin-1A (Homo sapiens) [18]; in assay [19]) were 0.597 and 1.32, respectively. Besides, the z-score in assay [7] is -2.19; in [9] it was -0.62 (inactive); in assay [11], -4.43 (inactive); in assay [12], 0.0608 (inactive); in [13], 0.346 (inactive); in [14], 0.0053 (inactive).
As for `COc1cccc(/C=C/C=O)c1`, the composite z-score in [1] was 0.0592; in assay [2], 0.203; in assay [3], -0.0159; in assay [4], -1.77; in assay [5], 0.261; in assay [6], 0.316. For the same compound, the composite z-score in the assay on Lefty1 was -0.0262; in assay [8], 0.205; in [10], 0.279; in assay [15], -0.283; in assay [16] it was 0.156; in the assay with Torsin-1A (Homo sapiens) [17], 0.582. The composite z-score with Torsin-1A (Homo sapiens) [18] was 0.351; in assay [19], 0.0757. The z-score in assay [7] was 1.47; in [9] it was -1.36 (inactive); in assay [11], -0.0204 (inactive); in assay [12], -0.301 (inactive); in assay [13], 0.0026 (inactive); in [14], 0.599 (inactive).
